Holding throughout (assay): NCI-60 one-dose screen, 48 h (100 = growth as untreated, 0 = no growth, -100 = all killed)
Assay [1] relates to HCT-15 colon. To be noted: 10 µM unless noted.
Assay [2] concerns HT29 colon. The settings on record: 10 µM unless noted.
For assay [3], the system named is SNB-75 CNS. The settings on record: 10 µM unless noted.
The test system of assay [4] is SNB-19 CNS. To be noted: 10 µM unless noted.
The test system of assay [5] is U251 CNS. To be noted: 10 µM unless noted.
The test system of assay [6] is PC-3 prostate. To be noted: 10 µM unless noted.
Assay [7] has as its system SK-MEL-5 melanoma. To be noted: 10 µM unless noted.
Assay [8] has as its system UACC-62 melanoma. The settings on record: 10 µM unless noted.
The subject of assay [9] is LOX IMVI melanoma. The settings on record: 10 µM.
Assay [10] relates to SK-MEL-28 melanoma. To be noted: 10 µM unless noted.

The structures appear in SMILES notation. The panel holds about 83,000 compounds, 20% with a hit somewhere; the sample as a whole holds those more often.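 Percent growth is the endpoint: 0 to 100 indicates growth inhibition (40 means 60% inhibition), 0 means no net growth, and negative values indicate cell death.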 Unmarked numbers belong to inactive results. Activity calls are given as the source filed them. Rule for the calls: active = growth percent below 10; inactive = the rest.

`CC(=O)Nc1ccc(O)c(C)c1`: the growth is 118% in assay [1]; 98.4% in assay [2]; 95.4% in [3]; 104% in [4]; 92.5% in assay [5]; 87% in assay [6]. Also, the growth in assay [7] is 100%; in assay [8], 104%; in assay [9], 95.4%; in assay [10], 103%.

In the case of `CCOC(=O)c1cc(C)[nH]c(=O)c1C#N`, the growth in [1] was 101%; in assay [2], 105%; in assay [3], 85.7%; in [4], 106%; in assay [5], 102%; in [6], 80.7%. Besides, the growth in assay [7] is 107%; in assay [8], 104%; in assay [9], 97.7%; in assay [10], 112%.

Take `CCOc1ccccc1NC(=O)CCl`: the growth in assay [1] is 85.9%; in assay [2] it was 89.3%; in [3], 88.3%; in [4], 101%; in [5], 29%; in assay [6], 83.5%. Moreover, the growth in assay [7] is 71.2%; in assay [8], 83.7%; in [9], 85.3%; in assay [10], 87%.

In the case of `CC1(C)CCC(C)(C)NC(=S)N1`, the growth in assay [1] was 98.7%; in assay [2], 107%; in assay [3], 105%; in assay [4], 102%; in assay [5] it was 104%; in assay [6], 100%. Further, the growth in assay [7] is 105%; in [8], 105%; in assay [9], 96.1%; in [10], 109%.

On to `Cc1ccc(S(N)(=O)=O)cc1Cl`, for which the growth was 104% in assay [1]; 104% in assay [2]; 91.8% in assay [3]; 107% in assay [4]; 103% in assay [5]; 99.3% in [6]. For the same compound, the growth was 103% in assay [7], 105% in assay [8], 114% in assay [9] and 108% in assay [10].

Take `CCN1CCCC(N2c3ccccc3Sc3ccccc32)C1` (centres undefined): the growth in assay [1] is 102%; in assay [2] it was 89.3%; in [3], 92.8%; in [4] it was 110%; in assay [5] it was 94.6%; in [6], 97.4%. The growth in [7] is 97%; in assay [8], 104%; in assay [9], 91.2%; in [10] it was 105%.

As to `NC(=O)N1CCOCC1`, the growth in assay [1] is 106%; in assay [2], 92.4%; in assay [3], 66%; in [4], 101%; in assay [5], 107%; in assay [6] it was 87.1%. The growth in assay [7] was 105%; in [8], 104%; in assay [9] it was 107%; in assay [10], 106%.

For the compound `CN(C(=S)S(=O)(=O)C12CC3CC(CC(C3)C1)C2)c1ccccc1`, the growth in [1] is 83.7%; in assay [2], 105%; in assay [3] it was 98.9%; in assay [4] it was 102%; in assay [5], 108%; in assay [6], 82.8%. Besides, the growth in assay [7] was 101%; in assay [8] it was 91.8%; in [9] it was 81.1%; in [10] it was 107%.

As to `Cc1cc(C(=O)c2ccccc2)cc(C)c1O`, the growth was 96.4% in [1]; 113% in assay [2]; 87.8% in [3]; 120% in assay [4]; 98.1% in assay [5]; 93.5% in assay [6]. Further, the growth in assay [7] is 104%; in assay [8], 108%; in [9], 92.1%; in [10] it was 115%.

In the case of `C=C(C)[C@@H]1CC[C@]2(CO)CC[C@]3(C)[C@H](CC[C@@H]4[C@@]5(C)CC[C@H](O)C(C)(C)[C@@H]5CC[C@]43C)[C@@H]12`, the growth in [1] was 89.7%; in [2] it was 46.2%; in [3] it was 3.72% (active); in assay [4] it was 48%; in assay [5], 24.9%; in [6] it was 38.7%. The growth was -60.5% (active) in assay [7], 60.5% in assay [8] and 32.2% in assay [9].

As to `O=C(CCl)Oc1ccc([N+](=O)[O-])cc1`, the growth in assay [1] was 110%; in assay [2], 119%; in assay [3], 91.2%; in [4], 115%; in assay [5], 106%; in [6], 89.9%. For the same compound, the growth was 103% in assay [7], 114% in [8], 98.1% in assay [9] and 114% in assay [10].

Consider `CCOC(=O)/C(C#N)=C\c1c[nH]c2ccccc12`, for which the growth in [1] is 93.8%; in assay [2] it was 105%; in [3] it was 85.9%; in [4] it was 97.6%; in assay [5], 98.1%; in assay [6], 99.1%. In addition, the growth in assay [7] is 106%; in assay [8] it was 85.2%; in assay [9], 93.2%; in assay [10], 206%.

For `COC(=O)c1cccc([N+](=O)[O-])c1`, the growth in assay [1] is 105%; in assay [2], 101%; in assay [3], 120%; in assay [4], 98.6%; in assay [5] it was 97.4%; in assay [6], 97.4%. Also, the growth in assay [7] was 98.9%; in assay [8], 98.7%; in assay [9] it was 100%; in assay [10], 102%.

For `CC(=O)OC(C)c1cccc(C#N)c1` (centres undefined), the growth in assay [1] is 105%; in assay [2], 104%; in assay [3] it was 89.7%; in assay [4] it was 105%; in assay [5], 99%; in [6] it was 96.4%. Besides, the growth in assay [7] was 99.1%; in assay [8], 104%; in [9], 101%; in assay [10], 114%.

In the case of `CCOC(=O)C(CCC#N)(CCC#N)C(=O)OCC`, the growth in assay [1] was 98.7%; in assay [2] it was 111%; in assay [3], 80.9%; in [4], 100%; in assay [5], 102%; in assay [6], 97.6%. Moreover, the growth in [7] was 102%; in [8], 103%; in [9], 111%; in assay [10] it was 107%.

For the origin of these results see PubChem BioAssay (NCI).
